PrPC surface inh: inhibitors of human cell surface prion protein PrPC | P04156 | TR-FRET read-out | inhibition, % at 13.8 µM | actives 0.43% (n = 370,000); in the data active means inhibition above about 24%; further: 0% = median of the test wells and 100% = reference compound wells
Vc quorum ag: quorum light induction in luxS cqsA deficient V. cholerae; V. cholerae BH1578 lux reporter, luminescence, 6 h; activation, % at 18.7 µM; actives 0.16% (n = 350,000); in the data active means activation mostly above about 9.7%, no sharp cut-off
CCHF vOTU inh-1: CCHFV vOTU protease inhibition | Pep-AMC fluorescence | inhibition, % at 11.5 µM | actives 0.55% (n = 370,000); further: 0% = vehicle wells with enzyme and 100% = no enzyme wells
Y pestis TopoI: Y. pestis Topo-I inhibition via cleavage products | actives 0.064% (n = 360,000) | Y. pestis Topo-I cleavage product accumulation, plate reader | activity, % at 10 µM; in the data active means activity above about 50%, passing the limit was not always enough
CCHF vOTU inh-2: CCHFV vOTU protease inhibition, confirmation; actives 17% (n = 1,900); Recombinant CCHFV vOTU, Pep-AMC fluorescence; inhibition, % at 11.5 µM; shares compounds with CCHF vOTU inh-1
The depositor's hits bear a star; i = inactive; . = no result given. In the library only some 1.1% were active in any assay of this set; here they are far more common. Unless noted, no stated cut-off is given here; in the data, active means inhibition above about 30%; inactive means the rest.

SMILES	PrPC surface inh	Vc quorum ag	CCHF vOTU inh-1	Y pestis TopoI	CCHF vOTU inh-2
C[C@H](CO)N1C[C@H](C)[C@@H](CN(C)Cc2ccc(-c3ccccc3)cc2)Oc2ncc(C#C[C@@H](C)O)cc2C1=O	-11	0	33*	21	-25
COc1ccccc1/C=C1\SC(=S)N(NS(=O)(=O)c2ccc(C)cc2)C1=O	-3	i	36*	3	1
Nn1cnnc1N/N=C/c1cc(Br)cc(Br)c1O	-4	0	104*	-6	-13
O=c1[nH]c(=S)[nH]cc1S(=O)(=O)c1cccc(Cl)c1	-8	i	22	1	.
CCOCCCNC1=C(Cl)C(=O)c2ccccc2C1=O	-49	-1	46*	0	60*
CCCn1c(SCC(=O)Nc2ccc(Cl)cn2)nnc1C1CC1	0	-2	34*	16	3
Oc1ccc2ccccc2c1C=NC12CN3CCN(CN(C3)C1)C2	-28	i	72*	-5	73*
CCN(CC)CC(=O)n1c2c(c3ccccc31)CCCC2	1	0	0	7	.
O=C(c1ccc(C(F)(F)F)cc1)N1CCC(=O)N([C@H](COCc2ccc(C(F)(F)F)cc2)Cc2ccccc2)CC1	16	.	34*	.	7
CCc1nnc(NS(=O)(=O)c2ccc(NC(=O)c3ccc([N+](=O)[O-])s3)cc2)s1	-31	0	35*	-2	12
COc1ccc(NC2CCCN(C(=O)c3cccnc3)C2)cc1 (stereo not drawn)	-1	i	-7	4	.
Cc1ccc(-c2onc3ccc(C(=O)/C=C/N(C)C)cc23)cc1	-3	-1	-9	-2	.
CCN(CC)CCCNC(=S)N1CCn2c(nc3ccccc32)C1	6	i	-13	-5	.
Cc1ccc(S(=O)(=O)N2[C@@H](c3ccc(C(C)(C)C)cc3)C(C(=O)O)=CC[C@H]2c2ccc(Cl)cc2)cc1	-3	-1	42*	32	13
CCN(CC(=O)c1c(N)n(C)c(=O)n(C)c1=O)c1cccc2ccccc12	-10	0	82*	0	-8
O=C1c2ccccc2C(=O)N1CCCn1nnc(-c2ccc(N3CCOCC3)cc2)n1	3	0	-6	2	.
COc1cc(NCCCCC(C)N)c2nccc(C)c2c1 (stereo not drawn)	-36	i	57*	-5	45*
CC(=O)Nc1ccc(N=Cc2c(O)c(C(=O)Nc3ccccc3)cc3ccccc23)cc1	0	.	7	.	.
S=c1[nH]nc(-c2cccnc2)o1	-4	0	4	-1	.
CCc1ccc([C@@H]2CC=C(C(=O)O)[C@H](c3ccc(C(C)(C)C)cc3)N2S(=O)(=O)c2ccc(C)cc2)cc1	5	-2	46*	21	0
Cc1ccc(C(C)C)c(OCc2ccc(C(=O)N/N=C/c3ccc(C(=O)O)cc3)cc2)c1	7	-3	16	15	.
COc1ccc(C(=O)N2CCCC(CNC(=O)c3ccc(F)cc3)C2)cc1OC (stereo not drawn)	-5	i	0	-4	.
CC(C)(C)OC(=O)N1CCC(c2c(C(=O)O)cnn2-c2ccccc2Cl)CC1	4	0	-21	6	.
CCN1CCCC1CNC(=O)c1[nH]c2ccc(OC)cc2c1C (stereo not drawn)	-7	1	-16	-3	.
C=CCN1C(=O)/C(=C/c2ccc(OC(C)=O)c(OCC)c2[N+](=O)[O-])SC1=S	-8	0	30*	5	82*
SMILES	PrPC surface inh	Vc quorum ag	CCHF vOTU inh-1	Y pestis TopoI	CCHF vOTU inh-2
Nc1ncnc2oc(-c3ccco3)c(-c3ccco3)c12	13	i	34*	0	-55
O=C1C=C(N2CCOCC2)c2ccccc2C1=O	-21	0	103*	1	94*
CN(C)CCCN1c2ccc([N+](=O)[O-])cc2CCc2cc([N+](=O)[O-])ccc21	-37	-11	35*	-24	-4
CCOC(=O)c1c(C)[nH]c(C)c1C(=O)COC(=O)c1cccc(S(=O)(=O)N(CC)CC)c1	2	i	4	-6	.
CC(C)Oc1ccc(S(=O)(=O)N2CCOCC2)cc1NC(=O)CN1C(=O)c2ccccc2C1=O	-5	i	36*	26	-20
COc1ccc(CNC(=O)COC(=O)C2(C)CC2(Cl)Cl)cc1 (stereo not drawn)	-3	0	5	6	.
N=C1/C(=C\c2ccc(Br)o2)C(=O)N=C2SC(CC(=O)N3CCCCC3)=NN12	9	-1	1	-9	.
O=C(NNC(=O)c1sccc1-n1cccc1)c1ccc(Cl)cc1	-1	0	22	-6	.
O=C(Nc1ccc(S(=O)(=O)Nc2nccs2)cc1)/C(=C/c1ccccc1Cl)NC(=O)c1ccccc1	5	0	32*	-2	-16
COC(=O)[C@]12C[C@H](CC(=O)NCC3CCCCC3)C(=O)N(CCc3ccc(OC)c(OC)c3)C1=C[C@H](C1CCCC1)O[C@@H]2C	-3	.	22	.	.
Cc1ccc(N=C(NO)c2cnccc2C(F)(F)F)c(C)c1	-3	i	-11	-3	.
Cc1ccc(NC2=C(NCCO)C(=O)c3ccccc3C2=O)cc1	2	0	115*	-22	42*
Cc1ccc2cc(C(c3nnnn3CC3CCCO3)N3CCc4ccccc4C3)c(=O)[nH]c2c1 (stereo not drawn)	4	2	84*	-1	0
CC(NCc1ccc(Cl)cc1Cl)C(O)c1ccccc1 (stereo not drawn)	11	1	-6	3	.
Cc1ccc(NC(=S)N(CCCN2CCCC2)Cc2cccn2Cc2ccc(Cl)cc2)cc1C	6	i	-5	-2	.
Cn1cnnc1SCc1ccc(C(=O)N/N=C/c2cccs2)cc1	-6	0	20	3	.
CC(C)=CCC/C(C)=C/CC/C(C)=C/CC/C(C)=C/CC1=C(C)C(=O)c2ccccc2C1=O	2	15	3	4	.
COc1cc2c(cc1OC)-c1cc(Nc3ccccc3Br)nc(=O)n1CC2	4	i	3	9	.
Cc1nc2ccccc2nc1N1CCCCC1	-7	-1	1	2	.
COc1ccccc1N(/N=C1\Sc2ccccc2C1=O)C(C)=O	6	0	32*	-1	5
COn1c(C)c(C(C)=O)c2c3nonc3ccc21	-16	i	31*	1	-3
CCOc1ccc(/C=C2\SC(=S)N(NS(=O)(=O)c3ccc(C)cc3)C2=O)cc1OC	1	i	27	15	.
O=C(NNc1ccc(Cl)cc1)c1c(F)cccc1Cl	-6	i	2	-5	.
O=C1C(Cl)=C(NCCCO)C(=O)c2ccccc21	-70	0	45*	-15	48*
COc1cccc2c1C(=O)c1c(O)c3c(c(O)c1C2=O)C[C@@](O)(C(=O)CO)C[C@@H]3O[C@H]1C[C@H](N)[C@H](O)[C@H](C)O1	-28	0	41*	-31	30*
Cc1ccc(S(=O)(=O)Nc2ccccc2-c2ccccc2NS(=O)(=O)c2ccc(C)cc2)cc1	1	-25	30*	3	13
COC1OC2COC(c3ccccc3)OC2C(NC(C)=O)C1OC(C)=O (stereo not drawn)	-2	-3	-2	6	.
CCN(CC)C(=O)[C@H]1CC(CC(=O)NCc2cccc(C(F)(F)F)c2)C(=O)N2CCc3c([nH]c4ccccc34)[C@]12C (stereo partly drawn)	4	-2	29	19	.
Cc1nc2scc(C)n2c(=O)c1S(=O)(=O)Nc1ccc(OC(F)(F)F)cc1	-3	-1	40*	0	-4
CCC1SC(CC)C(=O)N(CC(=O)Nc2ccc3c(c2)OCO3)C1=O (stereo not drawn)	-7	0	-6	-5	.

Screening data deposited in PubChem by several laboratories.
